In PubChem BioAssay AID652010 (The Scripps Research Institute Molecular Screening Center, 2013):
The whole screen tested about 370,000 compounds, of which about 4,100 (1.1%) were called active.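 How the source made its calls: active means inhibition above the mean over all tested compounds plus 3 SD (cut at about 3.6% in these data); inactive means the rest.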 The entries come from a sample that favours actives as a whole.

Test: relief of DAX-1 repression of SF-1 activity – cell-based, luminescence, SF-1 (NR5A1), full-length DAX-1, primary screen (AID 652010);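 further: 0% = DAX-1 cells with DMSO and 100% = cells lacking DAX-1 with DMSO; higher inhibition means more luminescence from relief of DAX-1 repression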
Conditions: HEK293T StAR-luciferase reporter, SF-1/DAX-1 repression relief; at 6.8 µM; hits give high values

Structure (SMILES) | inhibition
COc1cc(OC)cc(-c2nc(=S)n3ccsc3n2)c1 | -0.3% (inactive)
COC(=O)C1[C@H]2SC(C)(C)C(C(=O)OC)N2C(=O)N1Cc1nc2ccccc2s1 (stereo partly specified) | -0.17% (inactive)
O=S1(=O)c2c(cccc2N2CC[C@H](O)C2)O[C@@H]2CCN1C2 | -0.61% (inactive)
Cc1ccc(OCC(=O)Oc2ccccc2[N+](=O)[O-])cc1 | 0.05% (inactive)
Cc1cc2oc(C(=O)Nc3c(C)n(C)n(-c4ccccc4)c3=O)c(C)c2cc1Cl | -0.22% (inactive)
Cc1ccc(-c2nc(-c3cccnc3)sc2CC(=O)Nc2ccc(C)c(Cl)c2)cc1 | -0.1% (inactive)
Cc1ccccc1N1CCN(CC(=O)NCc2ccc(Cl)cc2)CC1 | -0.26% (inactive)
COc1cc(OC)c(C(=O)NNC(=O)c2ccc(NS(=O)(=O)c3cccs3)cc2)cc1OC | 4.51% (active)
COc1ccc2c(C(C)c3ccc(N)cc3)cn(C)c2c1 (stereo unspecified) | 0.02% (inactive)
CN1C[C@]2(C=C3CCCCC3n3c(=O)n(-c4ccccc4)c(=O)n32)N=C1NC(=O)c1ccccc1 (stereo partly specified) | -0.17% (inactive)
O=[N+]([O-])c1ccc2nc(-c3ccccn3)[nH]c2c1 | 3.65% (active)
C=CCN(C(=O)[C@@H](CCCC)[C@@H](O)c1ccc(Cl)cc1)c1ccccc1 | -2.07% (inactive)
COC(=O)c1ccc(NC(=S)NN2CCOCC2)cc1 | 1.02% (inactive)
COc1ccc(-n2c(SCC(=O)Nc3ccc4cn[nH]c4c3)nnc2-c2cccnc2)cc1 | 0.02% (inactive)
COc1ccc(CCNC(=O)CSc2nc(-c3ccc(OC)c(OC)c3)ccc2C#N)cc1 | -0.18% (inactive)
Cc1nc2ccc(C(=O)N3CCN(C(=O)C(C)(C)C)CC3)cc2n1C1CCCC1 | 1.16% (inactive)
C=CCN=C1NC(c2cccc(C(F)(F)F)c2)C(C(=O)OC)=C(C)N1C (stereo unspecified) | -0.18% (inactive)
COC[C@@H]1CCCN1c1ccc2c(c1)O[C@H](C)CCN(C1CC1)S2(=O)=O | -1.04% (inactive)
O=C(NC1CCCCCC1)C1CCN(C(=O)c2ccc(Cl)cc2)CC1 | -1.38% (inactive)
C=CCN1C(=O)[C@@H](CC(=O)NCCCCc2ccccc2)[C@]2(C(=O)OCC)CCCCC/C=C/12 | -0.85% (inactive)
COc1cccc(CSc2nnc(-c3cccnc3)n2Cc2ccccc2)c1 | 1.04% (inactive)
COc1ccc(C(=O)COC(=O)c2nn(C)c(=O)c3ccccc23)c(OC)c1 | 1.33% (inactive)
Clc1ccc(-c2cc(-c3ccccn3)on2)c(Cl)c1 | 3.68% (active)

Structure (SMILES) | inhibition
O=C(Nc1ccccc1)c1ccc2c(c1)OCCCO2 | 14.7% (active)
Cc1cc(C#N)c(SCC(N)=O)nc1-c1ccc(F)cc1 | 0.32% (inactive)
O=C(CN1CCC(NC(=O)NCc2ccccc2)CC1)Nc1ccc2c(c1)OCCO2 | -0.91% (inactive)
COc1ccc(C(=O)CSc2nnc(-c3cnccn3)n2-c2ccc(C)cc2)cc1 | 0.38% (inactive)
Cc1ccnc(NC(=O)C(C)N2C(=O)c3ccccc3C2=O)c1 (stereo unspecified) | -0.27% (inactive)
COC(=O)[C@]12C[C@H](CC(=O)N3CCOCC3)C(=O)N(Cc3ccc(Cl)cc3Cl)C1=C[C@H](COCc1ccccc1)O[C@@H]2C | -0.57% (inactive)
CCOc1cccc(C(=O)Nc2cnn(Cc3ccccc3)c2)c1 | -0.67% (inactive)
C[C@@H]1ON(C)[C@H]2C[C@H]3c4cc(N5CCOCC5)ccc4CCN3C[C@@H]12 | 0.27% (inactive)
Cc1ccc(-n2c(COc3ccccc3)nnc2SCC(=O)Nc2ccc3c(c2)OCCO3)cc1 | -2.9% (inactive)
COC(=O)c1ccc(CSc2nnc(NC(C)C)s2)cc1 | -0.08% (inactive)
O=C(CSc1nnc2n1CCCN2)c1ccccc1 | 0.61% (inactive)
CCOC(=O)c1ccc(NC(=O)c2ccc(NC(=O)C3CCCO3)cc2)cc1 (stereo unspecified) | -1.16% (inactive)
O=C(c1cc(-c2ccccc2O)on1)N1CCCC1 | 6.48% (active)
CC(=O)Nc1ccc(S(=O)(=O)Oc2ccc(Br)cc2C(=S)N2CCOCC2)cc1 | -1.94% (inactive)
O=C(NCc1ccccc1)[C@H]1CCCN1C(=O)[C@H]1CCCN1C(=O)N1CCOCC1 | 0.17% (inactive)
COc1ccc(Nc2ccc3ccccc3c2)cc1 | 3.94% (active)
O=C(CNS(=O)(=O)c1ccccc1F)N1CCN(c2ccccn2)CC1 | -0.44% (inactive)
CC(=O)OCCN1CCCC12CCC(c1ccccc1)CC2 (stereo unspecified) | -0.24% (inactive)
CCOC(=O)c1c(NC(=S)SC)sc(C(=O)N2CCc3ccccc3C2)c1C | 0.68% (inactive)
COC(=O)c1cccc(Cn2ccc3ccc(-c4ccc5ccn(C(=O)c6ccccc6C)c5c4)cc32)c1 | -1.7% (inactive)
N=c1c2c3c(sc2nc2n1CCCCC2)CCCC3 | 0.02% (inactive)
Cc1ccc(-c2nc3ccccc3[nH]2)cc1N | 6.54% (active)
COC(=O)[C@]12C[C@H](CC(=O)NCc3cccc4ccccc34)C(=O)N(CCc3ccc(OC)c(OC)c3)C1=C[C@H](C1CCCC1)O[C@@H]2C | -1.59% (inactive)

Structure (SMILES) | inhibition
Cc1ccc(C(=O)C2CCN(CC(=O)NCCC(C)C)CC2)cc1 | -0.3% (inactive)
CCc1nonc1NC(=O)c1oc2ccc(Cl)cc2c1C | 0.27% (inactive)
COC(=O)C1CN(Cc2cn(Cc3ccc(F)cc3)nn2)CCS(=O)(=O)N1Cc1ccc(Cl)cc1 (stereo unspecified) | -0.95% (inactive)
O=C(NNC(=S)NC1CCCCC1)c1ccccc1Cl | 2.28% (inactive)
Nc1nonc1-n1nnc(C(=O)N/N=C/c2ccc(Cl)cc2)c1-c1ccc2c(c1)OCO2 | 0.01% (inactive)
CC(C)(C)n1nc(C2CC2)c(Br)c1NC(=O)c1ccccc1F | -1.59% (inactive)
CCN(CC(=O)Nc1c(F)cccc1F)C(=O)c1cnc(C)cn1 | 4.81% (active)
C[C@H](O)[C@@H]1CN2CCc3ccc(-c4ccc5c(c4)OCO5)cc3[C@@H]2C[C@@H]1N(C)C(=O)C1CCCCC1 | 0.38% (inactive)
Cc1ccsc1C(=O)OCC(=O)NCCc1ccccc1 | 3.66% (active)
CC1CCN(c2ccc(-c3ccc(NC(=O)c4ccco4)cc3)nn2)CC1 | 2.92% (inactive)
Cc1ccccc1OCCC(=O)OCC(=O)NCCc1ccc(S(N)(=O)=O)cc1 | 2.36% (inactive)
COCCCNC(=O)c1ccc(CNS(=O)(=O)c2ccc(NC(C)=O)cc2)cc1 | -0.22% (inactive)
O=C(Nc1ccc(-c2nnc(-c3ccccc3)o2)cc1)C1CCCO1 (stereo unspecified) | 3.77% (active)
NS(=O)(=O)c1ccc2nc(NC(=O)C3=COCCO3)sc2c1 | 9.6% (active)
CSc1ccccc1NC(=O)c1cc(Cl)sc1Cl | -0.22% (inactive)
O=NN(CCCl)C(=O)NCCc1cccc[n+]1[O-] | -0.61% (inactive)
CC(OC(=O)Cc1ccc(F)cc1)C(=O)N1CCc2ccccc21 (stereo unspecified) | 0.95% (inactive)
COc1ccc(/C=C/c2c(-c3cccc(C)c3)oc3ccc(-c4ccc5c(c4)OCO5)cc23)cc1 | -0.02% (inactive)
N#Cc1ccc(OCCCN2CCC(C(O)(c3ccccc3)c3ccccc3)CC2)c(F)c1 | -0.17% (inactive)
Cc1cc(C)cc(NC(=O)NC2CCCCCCC2)c1 | 3.33% (inactive)
COc1ccc(Nc2nc(N)nc(CSC(=S)N3CCC(C)CC3)n2)cc1 | 0.59% (inactive)
O=C(Nc1ccc(F)cc1)c1cc2c(s1)CCCC2 | 2.02% (inactive)
CC1CCN(C(=S)c2ccc(-c3ccc(Cl)cc3Cl)o2)CC1 | 0.67% (inactive)

Structure (SMILES) | inhibition
COC(=O)C12C=C3CC(c4ccccc4)=C3C(=O)N1Cc1[nH]c3ccccc3c1C2 (stereo unspecified) | 0.17% (inactive)
Cc1ccc(/C=N/NC(=O)COc2ccccc2-c2ccccc2)cc1 | 4.21% (active)
CCOC(=O)N1CCN(S(=O)(=O)c2ccc3c(c2)C(C)C(=O)N3)CC1 (stereo unspecified) | 0.76% (inactive)
O=c1c2c(nc3cc(-c4cccc(Cl)c4)[nH]n13)CCCC2 | 13.9% (active)
O=C(O)c1ccc2c(=O)n3c(nc2c1)/C(=C/c1ccc(OC(F)F)cc1OC(F)F)CC3 | 0.3% (inactive)
O=C(CSc1nc2ccccc2n1Cc1ccccc1)NNC(=S)Nc1ccccc1 | -1.17% (inactive)
Cc1c(C=O)c2ccccc2n1CC(=O)O | 3.62% (active)
Cc1cc(NS(=O)(=O)c2ccc(NC(=O)CSc3nnc(SCc4ccc(F)cc4)s3)cc2)nc(C)n1 | -0.01% (inactive)
Cc1cc(C(=O)NN=C/C=C/c2ccco2)n[nH]1 | 0.49% (inactive)
O=C(C1CCC(=O)N(C2CC2)C1)N1CCN(c2ccc(Cl)cc2)CC1 (stereo unspecified) | -0.61% (inactive)
COC(=O)[C@]12C[C@H](CC(=O)NCc3ccccc3)C(=O)N(Cc3ccccc3)C1=C[C@H](COCc1ccccc1)O[C@@H]2C | -0.43% (inactive)
CN(C)c1ccc(NC(=O)NC2CCCCN(Cc3ccc(Cl)cc3)C2=O)cc1 (stereo unspecified) | -1.13% (inactive)
CCOC(=O)c1cn[nH]c1NC(=S)Nc1ccccc1 | 4.39% (active)
O=C(/C=C/c1ccccc1)Nc1nnc(SCC(=O)c2ccc3ccccc3c2)s1 | 0.17% (inactive)
COc1cccc2cc(C(C)N(CCCN3CCOCC3)C(=O)Nc3ccc(Cl)cc3)oc12 (stereo unspecified) | -0.37% (inactive)
O=C(CCc1ccccc1)Nc1ccc(NC(=O)C2CCCCC2)nc1 | -0.14% (inactive)
CCCCCCCCN1C(=O)[C@@H](CC(=O)NCCCC)C[C@@]2(C(=O)OC)C1=C[C@H](C(C)(C)C)O[C@@H]2C | 1.52% (inactive)
CC(OC(=O)CCCOc1ccccc1)C(=O)Nc1ccc(Cl)cn1 (stereo unspecified) | 3.13% (inactive)
O=S1(=O)c2c(cccc2N2CCSCC2)Oc2ccccc2CN1Cc1cn(Cc2ccc(F)cc2)nn1 | -2.34% (inactive)
CCC(CO)Nc1cccc2c1S(=O)(=O)N(Cc1cn(Cc3ccccc3C(F)(F)F)nn1)Cc1ccccc1O2 (stereo unspecified) | 0.53% (inactive)
CCOC(=O)c1cccnc1NC(=O)c1ccncc1 | 0.42% (inactive)
Clc1ccc(Nc2nc(-c3cccs3)cs2)nc1 | 5.93% (active)
